# Measurements: PubChem BioAssay
# Calls of active or inactive are those of the source.
# Legend:
# [1] = E. coli DRC41 culture turbidity changes, primary screen, E. coli filamentation inducer project, strain DRC41, OD650, 48 h (AID 1152);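 also: E. coli MC1000 strain DRC41 lacking acrAB efflux pump and sulA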; conditions: E. coli DRC41 (acrAB sulA), higher = more signal, called active from +8 up or from −8 down
# [2] = small-molecule binders of probe aLefty1, primary screen, biochemical, small-molecule microarray, 635/667 nm fluorescence (AID 1153); conditions: higher = more signal;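 also: score merges spot fluorescence with signal-to-noise ratio from the scanned slide images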
# [3] = PSAC antagonists in infected red cells, primary screen, cell-based, P. falciparum Indochina, OD700, 1 h (AID 1154); conditions: P. falciparum Indochina infected RBC osmotic lysis, higher = more signal, called active from +8 up or from −8 down
# [4] = PSAC antagonists in infected red cells, primary screen, cell-based, P. falciparum Indochina, OD700, 2 h (AID 1155);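 also: lysis reports solute entry through the parasite surface anion channel PSAC; channel blockers reduce lysis of infected cells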; conditions: P. falciparum Indochina infected erythrocytes, osmotic lysis OD700; higher = more signal, called active from +8 up or from −8 down
# [5] = osmotic lysis modulators in infected erythrocytes, primary screen, PSAC antagonist project, cell-based, P. falciparum Indochina, OD700, 3 h (AID 1156); conditions: higher = more signal, called active from +8 up or from −8 down
# [6] = PSAC antagonists in infected red cells, primary screen, cell-based, P. falciparum Indochina, OD700, 18 h (AID 1157); conditions: P. falciparum Indochina infected erythrocytes, osmotic lysis OD700, 18 h; higher = more signal, called active from +8 up or from −8 down
# [7] = modulators of S6 phosphorylation in cells, primary screen, cell-based, A549, cytoblot, luminescence, serum-stimulated (AID 1158); conditions: A549 phospho-S6 cytoblot, 5 h, higher = more signal;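 also: serum-stimulated A549 lung adenocarcinoma cells; signal is phosphorylated S6 detected by cytoblot immunostaining with HRP secondary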
# [8] = molecular target: NADPH oxidase 2 (Homo sapiens) (UniProt P04839); test: NOX2-dependent H2O2 signal modulators, primary screen, NOX inhibitor project, cell-based, HEK293-NOX2, PMA-stimulated, Amplex Red fluorescence (AID 1159); conditions: 45 min, higher = more signal, called active from +8 up or from −8 down; also: test concentration not given here
# [9] = molecular target: NADPH oxidase 4 (Homo sapiens) (UniProt Q9NPH5); test: NOX4-dependent H2O2 signal modulators, primary screen, NOX inhibitor project, cell-based, HEK293-NOX4, tetracycline-induced, Amplex Red fluorescence (AID 1160); conditions: 45 min, higher = more signal, called active from +8 up or from −8 down
# [10] = molecular target: NADPH oxidase 5 (Homo sapiens) (UniProt Q96PH1); test: NOX5-dependent H2O2 signal modulators, primary screen, NOX inhibitor project, cell-based, HEK293-NOX5, Amplex Red fluorescence (AID 1161); conditions: HEK293-NOX5, ionomycin, 45 min, higher = more signal
# [11] = A549 cell viability effects, profiling panel, calcein-AM fluorescence, 48 h, basal (AID 1162); conditions: higher = more signal; also: test concentration not given here
# [12] = adipocyte viability effects, profiling panel, cell-based, 3T3-L1 adipocytes, calcein-AM fluorescence, 48 h, basal (AID 1163); conditions: 3T3-L1 adipocytes viability, higher = more signal; also: test concentration not given here
# [13] = HepG2 cell viability effects, profiling panel, calcein-AM fluorescence, 48 h, basal (AID 1164); conditions: higher = more signal; also: test concentration not given here
# [14] = MM1S cell viability effects, profiling panel, calcein-AM fluorescence, 48 h, basal (AID 1165); conditions: higher = more signal;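 also: viability of MM1S multiple myeloma cells under basal unstimulated conditions; test concentration not given here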
# [15] = basal RPMI8226 viability, no added stimulus, profiling panel, cell-based, calcein-AM fluorescence, 48 h, PK04 Diversity Set (AID 1166); conditions: RPMI8226 myeloma viability, higher = more signal;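 also: cells grown under basal conditions without added stimulus; test concentration not given here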
# [16] = basal HepG2 mitochondrial membrane potential changes, profiling panel, cell-based, JC-1 fluorescence, 24 h, 100 nL compound (AID 1167); conditions: higher = more signal; also: test concentration not given here
# [17] = basal 3T3-L1 adipocyte mitochondrial potential changes, profiling panel, cell-based, JC-1 fluorescence, 3T3-L1 adipocytes, 24 h, 100 nL compound (AID 1168); conditions: JC-1 mitochondrial fluorescence, higher = more signal, called active from +8 up or from −8 down; also: test concentration not given here
# [18] = basal RPMI8226 mitochondrial membrane potential changes, profiling panel, cell-based, JC-1 fluorescence, 24 h, 100 nL compound (AID 1169); conditions: RPMI8226 myeloma, JC-1 mitochondrial potential fluorescence, higher = more signal; also: test concentration not given here
# [19] = basal MM1S mitochondrial membrane potential changes, profiling panel, cell-based, JC-1 fluorescence, 24 h, 100 nL compound (AID 1170); conditions: higher = more signal; also: test concentration not given here
# [20] = A549 lung cancer cell viability effects, profiling panel, resazurin fluorescence, 24 h, PK04 Diversity Set (AID 1171); conditions: higher = more signal, called active from +8 up or from −8 down; also: test concentration not given here
# NADPH oxidase 2 (Homo sapiens), sequence (P04839 whole entry, looked up): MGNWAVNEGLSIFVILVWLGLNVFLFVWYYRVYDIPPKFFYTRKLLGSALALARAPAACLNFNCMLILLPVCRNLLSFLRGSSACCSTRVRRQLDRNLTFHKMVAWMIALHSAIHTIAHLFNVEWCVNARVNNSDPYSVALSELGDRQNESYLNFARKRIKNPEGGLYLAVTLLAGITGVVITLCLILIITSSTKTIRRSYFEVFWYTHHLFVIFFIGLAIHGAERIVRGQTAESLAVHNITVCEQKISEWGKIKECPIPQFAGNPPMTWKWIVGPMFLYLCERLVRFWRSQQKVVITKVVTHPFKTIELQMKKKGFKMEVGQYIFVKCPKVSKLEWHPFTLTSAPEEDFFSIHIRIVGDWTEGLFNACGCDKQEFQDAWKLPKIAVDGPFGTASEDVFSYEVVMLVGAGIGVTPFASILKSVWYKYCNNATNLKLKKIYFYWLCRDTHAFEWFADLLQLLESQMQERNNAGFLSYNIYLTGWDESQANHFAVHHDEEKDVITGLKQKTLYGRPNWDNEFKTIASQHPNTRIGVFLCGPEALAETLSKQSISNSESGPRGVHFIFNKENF
# NADPH oxidase 4 (Homo sapiens), sequence (Q9NPH5 whole entry, looked up): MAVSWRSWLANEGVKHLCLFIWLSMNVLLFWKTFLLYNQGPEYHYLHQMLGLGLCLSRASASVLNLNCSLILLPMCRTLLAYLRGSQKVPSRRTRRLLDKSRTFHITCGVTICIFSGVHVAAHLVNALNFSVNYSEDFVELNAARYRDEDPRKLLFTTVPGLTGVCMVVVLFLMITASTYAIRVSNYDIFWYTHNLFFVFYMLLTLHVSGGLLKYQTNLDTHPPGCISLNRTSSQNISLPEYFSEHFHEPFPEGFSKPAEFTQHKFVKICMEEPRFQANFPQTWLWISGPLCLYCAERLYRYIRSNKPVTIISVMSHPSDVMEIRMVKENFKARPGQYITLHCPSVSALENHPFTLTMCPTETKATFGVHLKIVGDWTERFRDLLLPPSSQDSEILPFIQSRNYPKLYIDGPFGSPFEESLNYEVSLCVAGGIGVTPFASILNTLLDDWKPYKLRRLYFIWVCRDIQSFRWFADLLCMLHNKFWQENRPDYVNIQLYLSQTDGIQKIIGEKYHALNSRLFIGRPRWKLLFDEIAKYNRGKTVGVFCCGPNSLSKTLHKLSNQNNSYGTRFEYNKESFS
# NADPH oxidase 5 (Homo sapiens), sequence (Q96PH1 whole entry, looked up): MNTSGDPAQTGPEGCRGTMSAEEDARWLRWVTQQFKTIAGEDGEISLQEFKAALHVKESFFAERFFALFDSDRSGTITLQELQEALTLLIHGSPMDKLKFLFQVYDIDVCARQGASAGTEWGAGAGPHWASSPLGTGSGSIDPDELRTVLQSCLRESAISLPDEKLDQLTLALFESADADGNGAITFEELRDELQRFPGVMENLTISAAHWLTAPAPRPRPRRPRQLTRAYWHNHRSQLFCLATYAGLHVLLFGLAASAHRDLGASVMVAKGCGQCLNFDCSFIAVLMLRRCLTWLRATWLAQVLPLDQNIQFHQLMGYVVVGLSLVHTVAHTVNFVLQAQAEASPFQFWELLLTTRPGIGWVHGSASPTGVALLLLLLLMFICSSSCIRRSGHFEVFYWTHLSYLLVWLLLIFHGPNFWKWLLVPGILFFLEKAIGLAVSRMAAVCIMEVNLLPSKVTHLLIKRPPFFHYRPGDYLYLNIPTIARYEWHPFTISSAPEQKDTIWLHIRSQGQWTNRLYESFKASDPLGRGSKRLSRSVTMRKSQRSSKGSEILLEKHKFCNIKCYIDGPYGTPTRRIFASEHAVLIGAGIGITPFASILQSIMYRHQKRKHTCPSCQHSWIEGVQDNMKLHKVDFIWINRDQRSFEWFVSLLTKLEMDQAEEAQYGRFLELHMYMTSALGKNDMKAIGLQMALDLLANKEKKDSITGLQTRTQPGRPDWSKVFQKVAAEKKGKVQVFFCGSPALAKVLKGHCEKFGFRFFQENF
SMILES,z-score [1],composite z-score [2],z-score [3],z-score [4],z-score [5],z-score [6],z-score [7],z-score [8],z-score [9],z-score [10],z-score [11],z-score [12],z-score [13],z-score [14],z-score [15],z-score [16],z-score [17],z-score [18],z-score [19],z-score [20]
CC[C@H]1C2=C3C(CC[C@H]4C(OCc5ccc(F)cc5C(F)(F)F)OC[C@](C)([C@@H]34)N(C(=O)OC(C)(C)C)C2)C(COC(C)=O)C1COC(C)=O (stereo not given in full),-2.44 (inactive),0.713,0.408 (inactive),-0.248 (inactive),0.483 (inactive),0.323 (inactive),-0.772,-1.05 (inactive),-2.56 (inactive),-1.43,-0.128,-0.154,0.228,-0.814,-2.5,3.43,-1.43 (inactive),-0.555,-1.29,0.226 (inactive)
NCCCCCCNC(=O)[C@@H]1C[C@@H]2C(=O)NCC(=O)N2[C@@H]1c1cccc(OCCO)c1,0.884 (inactive),0.0892,1.68 (inactive),0.774 (inactive),-0.523 (inactive),0.0308 (inactive),1.51,1.29 (inactive),0.934 (inactive),1.65,0.51,0.22,1.06,0.604,-0.431,1.14,0.885 (inactive),0.533,0.307,0.678 (inactive)
C=CCNC(=O)[C@@H]1[C@H]2C(=O)O[C@H](c3ccccc3)[C@H](c3ccccc3)N2[C@H](c2ccc(OCCO)cc2)[C@@]12C(=O)Nc1ccc(C#CCNC(N)=O)cc12,-0.582 (inactive),0.124,2.55 (inactive),0.268 (inactive),0.422 (inactive),-0.0239 (inactive),0.386,1.88 (inactive),1.2 (inactive),-0.268,-0.842,0.274,-0.397,0.0041,0.155,-0.921,-0.962 (inactive),0.672,1.23,0.36 (inactive)
COC(=O)C1=CC(CCCO)=CC(c2ccc(CN3CCCC3)cc2)N(C)C=C1C(=O)OC (stereo not given),0.265 (inactive),0.212,1.77 (inactive),0.422 (inactive),0.587 (inactive),0.155 (inactive),-0.387,0.452 (inactive),0.225 (inactive),0.463,0.71,-0.0962,0.204,0.608,0.433,0.91,0.735 (inactive),0.173,-0.537,-0.632 (inactive)
COCCOC(=O)N1C(=O)[C@@]2(c3cc(C#CC4=CCCCC4)ccc31)[C@H](c1ccc(O)cc1)N1[C@H](c3ccccc3)[C@H](c3ccccc3)OC(=O)[C@H]1[C@@H]2C(=O)N1CCc2cc(OC)c(OC)cc2C1,-0.164 (inactive),0.0355,0.751 (inactive),0.394 (inactive),-6.44 (inactive),0.0991 (inactive),-0.294,1.48 (inactive),1.04 (inactive),1.03,-0.565,-0.154,-0.493,0.0055,-1.33,0.0573,1.8 (inactive),-1.11,-0.432,0.0836 (inactive)
COCCOC(=O)N1C(=O)[C@@]2(c3cc(C#CCNC(N)=O)ccc31)[C@H](C(=O)N1CCN(c3ncccn3)CC1)[C@H]1C(=O)O[C@H](c3ccccc3)[C@H](c3ccccc3)N1[C@@H]2c1ccc(O)cc1,0.03 (inactive),-0.514,1.35 (inactive),-0.136 (inactive),0.889 (inactive),0.539 (inactive),-0.285,0.806 (inactive),0.432 (inactive),0.31,0.722,-0.118,0.568,0.445,1.17,0.866,-0.709 (inactive),-0.0604,-0.564,-0.824 (inactive)
CCOC(=O)C[C@H]1[C@H](OC(=O)c2ccccc2-c2ccccc2)[C@@H](NC(=O)CC(C)C)c2cc(OCCCO)ccc2N1C(=O)c1ccccc1,0.822 (inactive),0.0816,0.0883 (inactive),-1.7 (inactive),-1.27 (inactive),-2.84 (inactive),1.47,0.924 (inactive),0.899 (inactive),-1.19,0.682,1.32,-0.177,-0.271,0.107,2.01,0.197 (inactive),-0.986,-0.0327,1.65 (inactive)
COCCOC(=O)N1C(=O)[C@@]2(c3cc(C#CCC(C(=O)OC)C(=O)OC)ccc31)[C@H](c1ccc(O)cc1)N1[C@H](c3ccccc3)[C@H](c3ccccc3)OC(=O)[C@H]1[C@@H]2C(=O)N1CCc2cc(OC)c(OC)cc2C1,0.904 (inactive),-0.149,0.442 (inactive),0.0876 (inactive),0.328 (inactive),0.394 (inactive),0.161,1.94 (inactive),0.336 (inactive),1.23,0.393,0.632,0.806,-0.243,-3.34,0.763,-0.291 (inactive),-1.15,0.22,0.742 (inactive)
